Source: PubChem BioAssay AID1159580 (chemical genetic matrix, 2015)
The whole screen tested about 5,500 compounds, of which about 2,000 (36%) were called active. Not shown: some 18% with an inconclusive outcome. No stated cut-off is given here; in the data, active means normalized growth mostly below about 0.91 (no sharp cut-off); inconclusive means no clear call, values can overlap the other calls; inactive means mostly above about 0.92. The list shows a part of the results.

Experiment: chemical genetic growth profiling, strain panel (AID 1159580);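 further: tested at 20 µM; growth read once vehicle control cultures reached saturation at 30 °C; 1 = growth at the plate median or of vehicle wells; lower values mean less growth of the strain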
Settings: S. cerevisiae deletion strains, growth OD

Measured: normalized growth

CC(CCC(=O)O)[C@H]1CCC2C3CC[C@@H]4C[C@H](O)CC[C@]4(C)C3CC[C@@]21C (stereo partly drawn)
active: locus YJR043C, strain POL32, active compounds read low 0.849 | locus YKL190W, strain CNB1, active compounds read low 0.882 | locus YKR001C, strain vps1, active compounds read low 0.861 | locus YLR027C, strain aat2, active compounds read low 0.921 | locus YLR039C, strain RIC1, active compounds read low 0.479 | locus YLR102C, strain apc9, active compounds read low 1.08 [resistant] | locus YLR262C, strain YPT6 (second series), active compounds read low 0.488 | locus YLR262C, strain YPT6, active compounds read low 0.321 | locus YLR320W, strain mms22, active compounds read low 0.706 | locus YLR330W, strain CHS5, active compounds read low 0.849 | locus YLR342W, strain FKS1 (second series), active compounds read low 0.566 | locus YLR342W, strain FKS1, active compounds read low 0.688 | locus YLR418C, strain cdc73, active compounds read low 0.74 | locus YMR058W, strain fet3, active compounds read low 0.871 | locus YMR205C, strain PFK2, active compounds read low 0.854 | locus YMR307W, strain GAS1, active compounds read low 0.456 | locus YNL067W, strain RPL9B, active compounds read low 0.756 | locus YNL071W, strain lat1, active compounds read low 0.809 | locus YNL307C, strain MCK1, active compounds read low 0.795 | locus YNR052C, strain pop2, active compounds read low 0.838 | locus YOR001W, strain rrp6, active compounds read low 0.851 | locus YOR069W, strain VPS5, active compounds read low 0.876 | locus YOR083W, strain WHI5, active compounds read low 0.844 | locus YOR106W, strain vam3, active compounds read low 0.77 | locus YOR136W, strain idh2, active compounds read low 1.08 [resistant] | locus YOR184W, strain ser1, active compounds read low 0.505 | locus YOR316C, strain cot1, active compounds read low 1.1 [resistant] | locus YPL051W, strain arl3, active compounds read low 0.793 | locus YPL078C, strain atp4, active compounds read low 0.892 | locus YPR119W, strain clb2, active compounds read low 1.11 [resistant] | locus YPR141C, strain kar3, active compounds read low 1.09 [resistant]
inactive: locus YJL187C, strain SWE1, active compounds read low 0.979 | locus YJR066W, strain TOR1, active compounds read low 0.952 | locus YKL009W, strain mrt4, active compounds read low 0.935 | locus YKL068W, active compounds read low 1.05 | locus YKL085W, strain MDH1 (second series), active compounds read low 1.03 | locus YKL085W, strain MDH1, active compounds read low 1.03 | locus YKL160W, strain elf1, active compounds read low 0.927 | locus YKR026C, strain gcn3, active compounds read low 1.02 | locus YKR091W, strain srl3, active compounds read low 1.03 | locus YLL001W, strain dnm1, active compounds read low 0.933 | locus YLL026W, active compounds read low 0.955 | locus YLL041C, strain sdh2, active compounds read low 1.02 | locus YLR058C, strain SHM2, active compounds read low 0.893 | locus YLR113W, strain HOG1, active compounds read low 0.963 | locus YLR221C, strain rsa3, active compounds read low 0.938 | locus YLR258W, strain gsy2, active compounds read low 0.967 | locus YLR268W, strain sec22, active compounds read low 0.886 | locus YLR357W, strain rsc2, active compounds read low 1.07 | locus YLR370C, strain arc18, active compounds read low 0.991 | locus YLR371W, strain rom2, active compounds read low 1.09 | locus YLR384C, strain iki3, active compounds read low 1.07 | locus YML016C, strain PPZ1, active compounds read low 1.01 | locus YML032C, strain rad52, active compounds read low 0.914 | locus YML120C, strain ndi1, active compounds read low 0.93 | locus YML124C, strain tub3, active compounds read low 1.05 | locus YMR078C, strain ctf18, active compounds read low 1.06 | locus YMR125W, strain sto1, active compounds read low 1.08 | locus YMR129W, active compounds read low 1.03 | locus YMR223W, strain ubp8, active compounds read low 0.934 | locus YMR231W, strain pep5, active compounds read low 0.95 | locus YNL128W, strain TEP1, active compounds read low 0.866 | locus YNL183C, strain NPR1, active compounds read low 0.935 | locus YNL209W, strain ssb2, active compounds read low 0.993 | locus YNL233W, strain BNI4, active compounds read low 0.926 | locus YNL248C, strain rpa49, active compounds read low 0.938 | locus YNL250W, strain rad50, active compounds read low 1.02 | locus YNL271C, strain bni1, active compounds read low 1.02 | locus YNL298W, strain CLA4, active compounds read low 0.978 | locus YNL322C, strain KRE1 (second series), active compounds read low 1.01 | locus YNR049C, strain mso1, active compounds read low 0.987 | locus YOL012C, strain htz1 1.89 | locus YOL147C, strain pex11, active compounds read low 1.02 | locus YOR061W, strain CKA2, active compounds read low 0.964 | locus YOR070C, strain gyp1, active compounds read low 0.953 | locus YOR080W, strain dia2, active compounds read low 0.973 | locus YOR144C, strain elg1, active compounds read low 1.02 | locus YOR231W, strain MKK1, active compounds read low 0.97 | locus YOR265W, strain rbl2, active compounds read low 0.994 | locus YOR270C, strain vph1, active compounds read low 0.807 | locus YOR290C, strain snf2, active compounds read low 0.937 | locus YPL106C, strain sse1, active compounds read low 1.12 | locus YPL240C, strain hsp82, active compounds read low 1.03 | locus YPL241C, strain CIN2, active compounds read low 0.997 | locus YPL256C, strain CLN2, active compounds read low 1.05 | locus YPR163C, strain tif3, active compounds read low 0.968 | locus YPR167C, strain met16, active compounds read low 0.991 | strain wtn01, active compounds read low 0.961
